The experiment concerns the target Glucose transporter (Leishmania mexicana) (UniProt O61059). As to the kind of experiment: ST_JUDE_LEISH: Cytotoxicity at 2uM final concentration against transgenic Leishmania Mexicana promastigotes LmGT2 that are glucose transport deficient and complemented with the L. Mexicana glucose transporter 2. Activity is measured by DNA content using SYBR green in vitro. Type of experiment: functional.
As usually defined, the inhibition is the relative decrease from the control value, in per cent. Consider `OCCOCCNCc1cccc(C#Cc2cc3ncnc(Nc4ccc(OCc5cccc(F)c5)c(Cl)c4)c3s2)n1`, for which the inhibition stood at 1.82%.
As to `N=C(N)Nc1ccc(OCCCCCOc2ccc(NC(=N)N)cc2Br)c(Br)c1`, the inhibition came to 0.79%.
Take `Cc1cc(NCCC(=O)NCCOc2ccccc2)nc(NCc2ccccc2C)n1`: the inhibition came to 0.45%.
`COC(=O)c1sc2ccccc2c1NC(=O)c1ccc(C)c(C)c1`: the inhibition is 5.56%.
`O=C(/C=C/c1ccc(Cl)c(Cl)c1)NCCCCCN1CCC(NC(=O)Nc2ccccc2Cl)CC1`: the inhibition worked out at 0.27%.
With `N#Cc1cc([N+](=O)[O-])ccc1-n1nc(-c2cccc(Cl)c2)n(Cc2ccco2)c1=S`, the inhibition was -3.52%.
On to `O=C(Nc1ccc(Cl)cc1)Nc1cccc(-c2cccc(-c3nc4cc(C(F)(F)F)ccc4[nH]3)c2)c1`, for which the inhibition was -2.27%.
`COc1ccc(CNC2Cc3ccccc3C2)cc1-c1ccc(S(=O)(=O)NCCN2CCCC2)s1`: the inhibition stood at 7.58%.
Then `COc1ccc(C=NN=c2c3ccccc3[nH]c3ccccc23)c2ccccc12`, with 5.05%.
In the case of `COc1cc2ncnc(Nc3ccc(OCc4ccccc4)c(I)c3)c2cc1OC`, the inhibition was found to be 1.33%.
Take `CCN(CC)CCCN(C(=O)c1cc2c(C)nn(-c3ccccc3)c2s1)c1nc(-c2ccc(OC)cc2)cs1`: the inhibition worked out at 8.72%.
Then `C[C@H](Cc1ccc(S(=O)(=O)c2ccc(C[C@@H](C)NC[C@H](O)c3cccc(Cl)c3)cc2)cc1)NC[C@H](O)c1cccc(Cl)c1`, with 2.18%; and `Cc1ccc(C)c2sc(N(CCCn3ccnc3)C(=O)c3ccco3)nc12`, with 5.23%; and `CC(C)Cn1c(Sc2ccc(C#N)c([N+](=O)[O-])c2)nnc1-c1ccc(N(C)C)cc1`, with -4.37%.
For `O=c1[nH]c2c(cc1CNC1CCCCC1)c(-c1ccc(F)cc1)nn2-c1ccccc1`, the inhibition turned out to be 0.4%.
As for `N=C(NCc1ccccc1)Nc1nc(-c2ccc(OCCCn3ccnc3)cc2)cs1`, the inhibition is 15.5%.
The value for `OCC1CCN(Cc2ccc(-c3cccc(-c4nc5ccccc5[nH]4)c3)cc2)CC1` was 3.83%.
`COc1cc2c(cc1OC)CN(CCc1ccc(NC(=O)c3cc4cc(Cl)ccc4[nH]3)cc1)CC2`: the inhibition came to 1.46%.
For the compound `CN(C)CCN(C)Cc1ccc(-c2ccc3c(Nc4ccc(Oc5ccccn5)cc4)ccnc3c2)o1`, the inhibition is -2.18%.
For `CN1CCC(N2CCN(Cc3cccc(-c4ccc(-c5nc6cc(C(F)(F)F)ccc6[nH]5)cc4)c3)CC2)CC1`, the inhibition was 2.07%.
As for `CN(Cc1cccc(F)c1)C1CCN(c2cc(NC(=O)c3cccc(F)c3)ccn2)CC1`, the inhibition is 2.7%.
In the case of `CC[C@H](C)CNC(=O)c1ccnc(-c2ccc(CNCCCc3ccccc3)cc2)c1`, the inhibition was -0.91%.
On to `COc1ccc(NC(=O)NC2CCN(CCCCCNC(=O)/C=C/c3ccc(Cl)c(Cl)c3)CC2)cc1`, for which the inhibition was -2.52%.
For the compound `CC(C)(C)c1ccc(NC(=O)c2ccc(CN3CCCN(Cc4cccc(C#N)c4)CC3)cc2)cc1`, the inhibition turned out to be 4.99%.
For the compound `O=C(CCc1c[nH]cn1)Nc1cccc(-c2ccc(-c3nc4ccccc4[nH]3)cc2)c1`, the inhibition came to 6.77%.
Turning to `CN=c1nc(NN=Cc2ccccc2Cl)[nH]c(=Nc2cccc(C(F)(F)F)c2)[nH]1`, the inhibition was 4.76%.
The value for `O=C(Nc1cccc(CN2CCCN(Cc3ccc(O)cc3)CC2)c1)c1cccc(Cl)c1` was 11.7%.
For the compound `COc1ccc(CNCCCCCCCNCc2ccc(Cl)c(Cl)c2)cc1Cl`, the inhibition turned out to be 2.7%.
In the case of `Cc1cc(C)c(NC(=O)N[C@H]2CCN(CCCCCNC(=O)/C=C/c3ccc(Cl)c(Cl)c3)C2)c(C)c1`, the inhibition was 1.3%.
As for `O=C(NC1CC1)c1ccc(N2CCCC(COc3ccc4c(c3)CCCC4)C2)nc1` (stereo not given), the inhibition came to 1.93%.
As for `O=C(Cn1c(CCc2cccc(F)c2F)nc(=O)c2ccccc21)N(Cc1ccc(-c2ccc(C(F)(F)F)cc2)cc1)C1CCN(C2CCOCC2)CC1`, the inhibition came out at 1.17%.
On to `CN1CCN(c2cc3c(cc2Cl)CCN3C(=O)Cc2ccc(Cl)c(NC(=O)Nc3cccc(C#N)c3)c2)CC1`, for which the inhibition was -0.22%.
In the case of `Cc1cccc2nc(-c3ccc(-c4cccc(CNCCc5ccncc5)c4)cc3)[nH]c12`, the inhibition came to 0.92%.
Regarding `CCN1CCN(c2ccc(NC(=O)c3cc4c(C)nn(-c5ccccc5)c4s3)cc2C)CC1`, the inhibition is -1.39%.
As to `O=S(=O)(ON=C1CCc2ccccc21)c1ccc(Cl)cc1`, the inhibition stood at 3.35%.
On to `Clc1ccc(OCc2ccccc2)c(-c2nc(-c3nc4ccc(Cl)cc4[nH]3)cs2)c1`, for which the inhibition worked out at 3.09%.
In the case of `COc1ccc(CCN2CCC(CN(C)Cc3cnn(-c4ccccc4)c3)CC2)cc1`, the inhibition came to 7.63%.
Turning to `Cc1c(-c2cccc(C(C)(C)NCCCN3CCCCC3)c2)cnc(N)c1C`, the inhibition turned out to be 0.62%.
Then `O=C(Nc1ccc(Br)cc1)N(CCN1CCOCC1)CC(O)COc1ccc(Cl)c(F)c1` (stereo not given), with 1.5%; and `CC(C)c1cccc(C(C)C)c1NC(=O)NNC(=O)c1ccc(CCN2CCC(c3nc(COCC(F)(F)F)c(-c4ccc(F)cc4)o3)CC2)cc1`, with 12.7%.

For the origin of these results see ChEMBL document CHEMBL3433997, “St. Jude Leishmania screening dataset” (2016).
